The supplement of paper PMC6555819

How the values were obtained:
Test in all cases: PBM binding z-score (relative to random genomic background probes); higher = stronger binding; sequences stand for … in GC…GCGATTGACAGCGTAGAATGAAGG
[1] = test system: FXR:RXRa (NR concentration 270 nM, RXRa partner concentration 90 nM)
Procedure, shortened: (§1)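 For binding z-scores, the reference was random background probes on custom Agilent 4×180K protein-binding microarrays. These arrays were incubated 1 h with ligand-free nuclear receptor dimers in PBS pH 7.4, 2% milk, 0.02% Triton X-100, 1 mM DTT, 0.2 mg/mL BSA and 0.4 mg/ml salmon testes DNA. Fluorescence was scanned after antibody detection of each partner (one per run) and regression-normalized.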

[2] = test system: LXRa:RXRa (NR concentration 270 nM, RXRa partner concentration 90 nM)
Procedure, shortened: as §1

[3] = test system: LXRa homodimer (NR concentration 270 nM)
Procedure, shortened: as §1

[4] = test system: LXRb:RXRa (NR concentration 270 nM, RXRa partner concentration 90 nM)
Procedure, shortened: as §1

[5] = test system: LXRb homodimer (NR concentration 270 nM)
Procedure, shortened: as §1

[6] = test system: PPARa:RXRa (NR concentration 270 nM, RXRa partner concentration 90 nM)
Procedure, shortened: as §1

[7] = test system: PPARg:RXRa (NR concentration 180 nM, RXRa partner concentration 90 nM)
Procedure, shortened: as §1

[8] = test system: PPARg:RXRa 270nM:90nM, anti-RXR (NR concentration 270 nM, RXRa partner concentration 90 nM)
Procedure, shortened: as §1

[9] = test system: PPARg:RXRa 30nM:10nM, anti-RXR (NR concentration 30 nM, RXRa partner concentration 10 nM)
Procedure, shortened: as §1

[10] = test system: PPARg:RXRa 90nM:30nM, anti-RXR (NR concentration 90 nM, RXRa partner concentration 30 nM)
Procedure, shortened: as §1

Sequence	PBM binding z-score [1]	PBM binding z-score [2]	PBM binding z-score [3]	PBM binding z-score [4]	PBM binding z-score [5]	PBM binding z-score [6]	PBM binding z-score [7]	PBM binding z-score [8]	PBM binding z-score [9]	PBM binding z-score [10]
TAGCCTAGGTCATGCGGGCCTGTATAGTGTCGGC	3.73	3.24	0.135	1.6	-0.428	3.27	1.91	2.39	0.161	1.45
TCAAATAGGTAAAGGTGAAAGTCGAACGATATGA	0.93	1.78	0.0504	1.72	0.00812	3.48	3.34	4.34	5	4.99
TCTCGGAGGACACGAAAGGTCAGAGATCGACATC	3.24	3.71	2.64	3.32	0.0145	3.65	1.5	2.75	2.97	2.88
AATACAGGGTCACAAGGCCAGAGTAGGTACGAAT	6.89	5.61	1.21	4.47	1.18	5.99	7.38	6.69	3.96	5.46
GTACCAAGGTGAATAGGGCGTTGATGAGTAGGCG	0.407	0.248	-0.214	-0.0331	-0.614	1.22	1.02	0.756	-0.0867	0.088
TAGCCTAGATCATTGGGCCAGTATAGTACGCATC	-0.685	-0.948	-0.567	-0.649	-0.658	-0.513	0.37	-0.537	-0.101	-0.125
ATATGTAGGTTATGGGTCATTCAGGTTGGTTCGC	3.1	3.26	1.87	3.22	1.22	5.51	9.66	8.74	8.22	9.39
AATACAGGGTCCCTAGGCCAGAGTAGGTACGAAT	-0.341	-0.334	-0.145	-0.634	-0.575	-0.299	0.603	0.00679	0.133	0.0597
TCTAGTTGATCACGGAGGTCACACACGACGGGTA	2.88	3.08	1.8	3.27	0.399	3.76	2.09	3.19	3.41	2.99
CGTCCAAGGTCAAAGGTCAGAGAAGAGATGACGG	8.35	7.24	3.55	6.68	1.89	7.26	10.7	9.26	8.39	9.75
ATCTCTAGGTAAGGTTCAGTGAAAGATCGATAGA	0.902	1.26	0.551	1.07	1.03	1.4	1.25	2.17	0.962	1.9
CCTATTAGTTGACCATAGGGGCAACCGAAGCTCG	0.589	0.362	0.304	0.153	0.195	0.245	0.395	0.309	-0.142	0.113
AGCACGAGGGCAATGAGTTGATAGCACGGGTGGC	0.125	0.129	-0.673	-0.297	-0.733	0.58	0.928	-0.00435	-0.788	-0.265
CCAACGAGGGCATGAGTTGATAGCAAATGCCGAT	0.351	0.134	-0.411	-0.153	-0.701	0.994	1.05	0.858	-0.155	0.242
CAAACTAAGTCACGAAAGGTCAAAGTCGAATGAC	5.23	6.68	6.01	5.99	2.17	5.89	4.13	4.96	2.48	4.04
TCGAGTTGGTTAGTCGGGGCATTCAGCCAACATA	0.0149	-0.0453	-0.453	0.513	-0.685	0.218	-0.686	0.5	1.2	0.81
ATCTCTAGGTAAAGTTCAGAGAAAGATCGATAGA	1.31	1.89	1.72	1.3	0.639	2.4	3.54	4.66	2.76	4.68
TAGCCTAGGTCATGCAGGCCAGTATAGTGTCGGC	3.92	2.91	0.151	1.7	-0.186	3.38	2.19	2.37	0.209	1.34
CTCCAAAGGTCGTGCTCAGGTGAGTATACCAAAC	5.95	4.42	0.227	3.67	0.361	5.08	3.62	4.58	1.3	3.35
GCCTGTAGATCAAGGTTAAGAAAGACTAAGCTAA	0.000969	0.697	-0.269	0.679	-0.964	1.28	0.434	1.19	0.0672	0.861
GGAACGAGGGCATTCTAGTTGATAGCATGGCGAT	1.44	1.08	-0.665	0.264	-0.166	1.21	0.871	0.642	-0.247	0.231
ACTAGCAGGCCAAGGGTCAGTCAAGATTAGTCCG	1.44	1.16	-0.0253	1.33	-0.691	3.79	6.42	6.45	5.89	6.62
CGTCAAAGTTCAAGGTAGCGTAACAGAAAGCAGC	5.54	5.8	2.95	3.18	0.738	4.56	3.8	5.04	2.26	3.89
